SNCA expr inhib – Primary qHTS assay for inhibitors of alpha-synuclein gene (SNCA) expression | HEK-293 SNCA-luciferase knock-in, luminescence, 24 h | Potency, µM (highest dose often 57.2 µM), most hits filed as inhibitors | 140,000 tested, 0.17% active | AID 1671194, 2021; also: nearly all actives have a fitted effect of over 45% in size
GPT2 inhibitor – Primary qHTS assay for inhibitors of Glutamate pyruvate transaminase 2 (GPT2); AID 1671188, 2021; Recombinant GPT2, coupled pyruvate oxidase/HRP Amplex Red fluorescence; Potency, µM (series often up to 57.7 µM), hits mostly inhibitors; 100,000 tested, 0.25% active; also: nearly all actives have a fitted effect of over 60% in size
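Fluorescence of coupled pyruvate oxidase/HRP/Amplex Red system (50uM Amplex, 30 min, dark) reports pyruvate formed by GPT2. Enzyme reaction: 10ng/uL GPT2, 2mM L-alanine, 250uM a-KG, 30 min room temperature, pH 7.5; 50uM AOA control.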
IP6K1 inh – Primary qHTS assay for small molecule inhibitors of Inositol hexaphosphate kinase 1 (IP6K1) | Inositol hexakisphosphate kinase 1 (Homo sapiens), Q92551 | IP6K1 kinase, ADP-Glo luminescence, 2 h; active compounds read low | activity change, % (series mostly up to about 58 µM) | 140,000 tested, 0.81% active | AID 1645851, 2021; in the data active = activity change below about -25%
Target sequence (Q92551 whole entry, looked up): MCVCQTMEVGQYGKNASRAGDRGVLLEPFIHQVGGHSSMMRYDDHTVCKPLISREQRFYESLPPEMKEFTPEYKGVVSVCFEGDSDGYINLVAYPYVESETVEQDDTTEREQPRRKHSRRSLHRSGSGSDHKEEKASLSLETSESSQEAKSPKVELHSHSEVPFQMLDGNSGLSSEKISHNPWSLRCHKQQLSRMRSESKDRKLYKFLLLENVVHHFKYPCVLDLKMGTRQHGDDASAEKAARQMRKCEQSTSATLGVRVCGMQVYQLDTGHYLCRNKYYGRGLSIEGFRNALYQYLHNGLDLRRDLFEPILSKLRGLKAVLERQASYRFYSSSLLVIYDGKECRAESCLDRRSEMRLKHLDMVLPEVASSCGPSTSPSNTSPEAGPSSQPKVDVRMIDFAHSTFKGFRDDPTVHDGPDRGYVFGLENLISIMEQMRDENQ
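ADP-Glo luminescence measures ADP made by human IP6K1 during a 2 h RT reaction with ATP/IP6 (mix at 1.3 mM/130 uM); top library doses 57.5 and 19.1 uM final.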
HEK293 viab – GF-AFC viability counterscreen for inhibitors of alpha-synuclein gene (SNCA) expression | HEK-293-SNCA-luc viability, GF-AFC fluorescence, 24 h | Potency, µM (doses to about 57.1 µM), actives largely listed as cytotoxic | 150,000 tested, 0.12% active | AID 1671193, 2021; also: nearly all actives have a fitted effect of over 30% in size
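Cytotoxicity counterscreen: after 24 h compound treatment of genome-edited SNCA-luciferase HEK-293 cells, live-cell protease substrate GF-AFC read by fluorescence after 30 min; activity scaled between DMSO (0%) and medium-only (-100%), curves Hill-fitted.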
IP6K1 conf – Confirmatory qHTS assay for small molecule inhibitors of Inositol hexaphosphate kinase 1 (IP6K1); shares compounds with IP6K1 inh; recombinant IP6K1 kinase, ADP-Glo luminescence, 2 h; Potency, µM (series often up to 49 µM), hits mostly inhibitors; 1,200 tested, 13% active; AID 1645852, 2021; also: nearly all actives have a fitted effect of over 65% in size
Numbers stand for hits; . = inactive; ? = inconclusive; / = no result shown; [ ] = another dose, or the depositor's remark. Hits are enriched below; roughly 0.9% of the tested compounds scored in any of these assays. Unless noted, calls follow the shape of the dose curve; as a rule, active = well fitted curve in the direction sought with a large enough effect; inconclusive = small, poorly fitted or top-dose-only effect, or another doubt; inactive = no such curve, though single readings can be large; an effect the other way counts as inactive or inconclusive.

SMILES | SNCA expr inhib | GPT2 inhibitor | IP6K1 inh | HEK293 viab | IP6K1 conf
CCOCCCNC(=O)c1ccc2c(c1)NC(=O)C(CS(=O)(=O)Cc1ccc(F)cc1Cl)N2 (centres undefined) | . | / | -43 | . | .
O=C(Nc1ccc2nn(-c3ccc(F)cc3)nc2c1)c1cccc2c(Cl)cccc12 | . | / | -27.8 | . | .
COc1ccc(CN2CCNc3cnc(OCc4cccnc4)cc3C2)cc1 | . | . | . | . | /
CCCCCNC(=O)C1CCCN1Cc1ccc(-c2cccc(OC)c2)cc1 (centres undefined) | . | . | . | . | /
CCOc1ccc2c(n1)CCN(C(=O)Cc1c[nH]c3ccccc13)C2 | . | . | -26 | .[12.5 µM] | .
COc1ccc(Cl)cc1NC(=O)CCCS(=O)(=O)c1nc(-c2ccc(OC)c(OC)c2)cc(C(F)(F)F)n1 | ? | / | . | ? | /
COc1cc(F)c(F)c(Nc2ccc(I)cc2F)c1NS(=O)(=O)C1(C[C@H](O)CO)CC1 | . | . | . | . | .
CCc1ccccc1Nc1nn2c(=O)c3ccc(C(=O)NCc4ccccc4Cl)cc3nc2s1 | . | / | -26.2 | . | .
CNC(=O)[C@H]1C[C@]2(CCCCN(CCO)C2=O)N(C(C)=O)[C@H]1c1ccccc1 | / | / | . | / | /
O=C(O)c1cc(O)c(O)c(O)c1 | . | ? | -28.4 | . | .
COc1ccc(-c2cc(C(=O)Oc3cccc(C)c3)c3ccccc3n2)cc1 | . | / | . | . | /
COc1cccc(CN2CC[C@@H]3C(=O)NCCCCCCN(Cc4ccncc4)[C@@H]3C2)c1 | . | . | . | . | /
CN(C)[C@H]1CCCCN(C(=O)c2cnc3ccccn3c2=O)C1 | . | .[11.5 µM] | -34 | . | .
O=C(NCC1CCCCC1)c1cc(-c2ccc(F)cc2)c2nncn2n1 | . | . | . | . | /
Cn1ncc2c(C(=O)NCc3ccc(C(F)(F)F)cc3)cc(-c3ccccc3C(F)(F)F)nc21 | / | / | . | / | /
Cc1ccc(Cl)cc1NC(=O)c1oc2c(c1C)-c1[nH]ncc1CC2 | . | / | -40 | . | ?
COc1ccccc1-c1cccc(C(=O)O)c1 | . | . | . | . | /
Cc1oc(-c2ccc(C(=O)NCc3ccc(N(C)C)cc3)cc2)nc1COc1ccccc1 | . | / | -25 | . | .
CN(C)C(=O)c1cc(-c2ccc(Cl)cc2)cn1C | . | . | -33 | . | ?
O=C(C1CCCN1c1nccc(Nc2ccccc2F)n1)N1CCC(Cc2ccccc2)CC1 (centres undefined) | . | . | . | .[12.5 µM] | /
COc1ccc(-c2cc(C(=O)Oc3cccc(C)c3)c3cc(C)ccc3n2)cc1 | . | / | -30 | . | .
COc1ccc(NC(=O)c2ccc3c(SCC(=O)O)c4c(nc3c2)CCCC4)c(OC)c1 | . | / | -25.7 | . | .
O=C(Nc1ccc(Cl)cc1)N1CCN(c2ccc3nnc(C4CC4)n3n2)CC1 | / | / | . | / | /
COc1ccccc1CCn1cnc(-c2ccccc2)c1-c1cn(C)nc1C | . | . | . | . | /
C[S+](=O)([O-])NC1CCN(C(=O)c2ccc(-c3cncnc3)cc2)CC1 | . | . | . | .[12.5 µM] | /
SMILES | SNCA expr inhib | GPT2 inhibitor | IP6K1 inh | HEK293 viab | IP6K1 conf
Cc1ccc([N+](=O)[O-])c(Oc2ncnc3c2oc2ccccc23)c1 | . | / | -29 | . | .
Cc1ccc2c(c1)cc1c(=O)n(Cc3ccc(Cl)cc3)nc(C)n12 | . | / | . | . | /
CC(C)(C)C(=O)NCCNC(=O)c1ccc(-c2cccc(C(F)(F)F)c2)cc1 | / | / | . | / | /
CN1CCN(C(=O)Nc2cccc(Cl)c2)c2cccnc21 | . | / | -32.4 | . | .
COc1ccc(C(=O)Nc2ccc(-c3cc4ccccc4oc3=O)c(C)c2)cc1Br | . | / | -28 | . | ?
Cc1cccc(-c2nc3ccc(C(=O)NC4CC4)cc3o2)n1 | ? | . | . | . | /
c1cc(OCCN2CCCCC2)cc(-c2n[nH]c3ccc(-c4ncn[nH]4)cc23)c1 | . | . | -47 | . | ?
COc1ccc(C(=O)NC2CCN(c3ccc4nnc(C)n4n3)CC2)cc1 | / | / | . | / | /
